Source: PubChem BioAssay
TDP43 rescue: rescues yeast growth from TDP-43 toxicity; TDP-43 expressing yeast growth rescue, BacTiter-Glo, 24 h; Potency, µM (highest dose often 46.1 µM), actives largely listed as activators; 1.8% of 410,000 active; AID 652104; note: nearly all actives have a fitted effect of over 50% in size
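Readout is BacTiter-Glo luminescence of cell growth, so inhibitors register as activators. TDP-43-expressing yeast at OD600=0.02 in galactose medium, after raffinose pregrowth to mid-log, were incubated with compound for 24 hr at 30 deg C.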
Abeta rescue: compounds reversing amyloid beta toxicity in yeast; yeast expressing A-beta42, growth rescue, OD600, 48 h; response scale: 0% DMSO, 100% iron-clioquinol control; Potency, µM (series often up to 46.1 µM), usual class: activators; 0.063% of 410,000 active; note: nearly all actives have a fitted effect of over 55% in size
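Yeast A-beta toxicity model in growth medium with pinned compounds, 48 h at 30 C; growth read as absorbance at 600 nm. Normalized to FeCl3/clioquinol equimolar mix (positive) and DMSO (negative).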
FUS yeast rescue: FUS proteinopathy suppression in yeast; S. cerevisiae FUS-expressing, growth rescue, OD600, 24 h; Potency, µM (titrated, usually from 76.6 µM), usual class: activators; 0.24% of 390,000 active; note: nearly all actives have a fitted effect of over 55% in size
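Absorbance at 600 nm, taken 24hr after compound addition, measured rescue of FUS-yeast growth at 30C. Induction used 2% galactose with seeding at OD 0.005. Controls: CP55940 from 92uM final, DMSO only.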
aSyn yeast inh: rescues yeast growth from alpha-synuclein toxicity. Yeast expressing alpha-synuclein, growth rescue, BacTiter-Glo, 24 h. Potency, µM (top dose mostly 46.1 µM), actives largely listed as activators. 0.14% of 370,000 active; note: nearly all actives have a fitted effect of over 65% in size
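Screening used galactose-induced yeast with toxic alpha-synuclein levels, exposed to compound for 24 hr at 30 deg C. Cell growth, read with BacTiter-Glo luminescence, gave the measured signal.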
Numbers stand for hits. An excerpt weighted towards active compounds, which were near 2.1% of everything screened. Calls come from the whole dose curve; as a rule, active = well fitted curve in the direction sought with a large enough effect; inconclusive = small, poorly fitted or top-dose-only effect, or another doubt; inactive = no such curve, though single readings can be large; an effect the other way counts as inactive or inconclusive.

Results for Cc1cc2c(NC3CCCCC3)ncnc2s1 ?
TDP43 rescue: 11.2µM; Abeta rescue: inactive; FUS yeast rescue: inactive; aSyn yeast inh: inactive

How did O=C(c1noc2c1CCCCC2)N1CCN(c2cccc(Cl)c2)CC1 do in these assays?
TDP43 rescue: 8.91µM; Abeta rescue: inactive; FUS yeast rescue: inactive

What do the screens show for `CCCSc1nc(NCc2ccco2)c2c3c(sc2n1)COC(C)(C)C3`?
TDP43 rescue: 20µM; Abeta rescue: inactive; FUS yeast rescue: inconclusive; aSyn yeast inh: inactive

What do the screens show for `CC(C)(C)C1CCc2nc(NC(=O)Cc3cn4ccsc4n3)sc2C1` (configuration not stated)?
TDP43 rescue: 16µM; Abeta rescue: inactive; FUS yeast rescue: inconclusive; aSyn yeast inh: inactive

How did O=C(c1cccc(Cl)c1)N1CCN(c2ccnc3cc(Cl)ccc23)CC1 do in these assays?
FUS yeast rescue: inactive

Results for COc1ccc(OC)c(NC(=O)Cn2c(=O)c3cccn3c3ccccc32)c1 ?
TDP43 rescue: inactive; Abeta rescue: inactive; FUS yeast rescue: inactive

How did O=c1ccc(C(F)(F)F)cn1Cc1cc(=O)n2ccsc2n1 do in these assays?
TDP43 rescue: inactive; Abeta rescue: inactive; FUS yeast rescue: inactive; aSyn yeast inh: inactive

What do the screens show for `COC(=O)N/N=C/c1ccc(-c2ccc(Cl)cc2Cl)o1`?
TDP43 rescue: inactive; Abeta rescue: inactive; FUS yeast rescue: inactive; aSyn yeast inh: inactive

Results for O=C(NCC1CCN(C(=O)c2c(F)c(F)c(F)c(F)c2F)CC1)c1c(F)c(F)c(F)c(F)c1F ?
TDP43 rescue: 12.6µM; Abeta rescue: inactive; aSyn yeast inh: inactive

How did CC(C)(C)c1ccc(-c2nnc3sc(COc4ccccc4)nn23)cc1 do in these assays?
FUS yeast rescue: inactive

How did Cc1ccc(-n2c(SCC(=O)NN=Cc3ccc(-c4ccccc4)cc3)nnc2-c2ccccc2)cc1 do in these assays?
FUS yeast rescue: inactive

How did Cc1nn(Cc2ccc(F)cc2)c(C)c1NC(=O)c1cnn2c1NC(c1cccs1)CC2C(F)(F)F (configuration not stated) do in these assays?
TDP43 rescue: inactive; Abeta rescue: inactive; FUS yeast rescue: 28µM; aSyn yeast inh: inactive

What do the screens show for `COC(=O)C[C@@H]1CC[C@H]2[C@@H](COc3ccc(NC(=O)c4ccc(C(F)(F)F)cc4)cc3C(=O)N2C)O1`?
FUS yeast rescue: inactive

Results for Cn1cnc([N+](=O)[O-])c1S(=O)(=O)Oc1ccc(Cl)cc1 ?
TDP43 rescue: 3.16µM; Abeta rescue: inactive; FUS yeast rescue: inactive; aSyn yeast inh: inactive

What do the screens show for `Cc1cccc(Oc2ncnc(N)c2[N+](=O)[O-])c1`?
TDP43 rescue: inconclusive; Abeta rescue: inactive; FUS yeast rescue: inactive; aSyn yeast inh: inactive

How did Cc1ccccc1NC(=S)N(Cc1ccccn1)Cc1ccccc1Cl do in these assays?
TDP43 rescue: inconclusive; Abeta rescue: 13µM; FUS yeast rescue: inactive; aSyn yeast inh: inactive

How did C/C(=N\Nc1cc(-c2ccccc2)nc(-c2ccc(Br)cc2)n1)c1cccc(N)c1 do in these assays?
TDP43 rescue: inactive; Abeta rescue: inactive; FUS yeast rescue: 13µM; aSyn yeast inh: inactive

What do the screens show for `COc1ccc(-c2cc(C(=O)NN=Cc3ccc(C)s3)[nH]n2)cc1`?
FUS yeast rescue: inactive

Results for CCOP(=O)(OCC)c1ccc2c(c1)C(=O)c1ccccc1-2 ?
FUS yeast rescue: inactive

Results for COc1ccc(N(CC(=O)Nc2cc(C)on2)S(=O)(=O)c2ccc(Cl)cc2)cc1 ?
TDP43 rescue: inactive; Abeta rescue: inactive; FUS yeast rescue: inactive; aSyn yeast inh: inactive

Results for O=C(CC1(O)C(=O)N(CCc2ccccc2)c2ccc(Br)cc21)c1ccccc1 (configuration not stated) ?
TDP43 rescue: 32µM; Abeta rescue: inactive; FUS yeast rescue: inactive; aSyn yeast inh: inactive

What do the screens show for `CCN(CC)C(=O)CSc1nnc(-c2ccccn2)n1C`?
FUS yeast rescue: inactive

What do the screens show for `COCCc1nn2c(=O)cc(COC(=O)C(c3ccccc3)c3ccccc3)nc2s1`?
TDP43 rescue: inactive; Abeta rescue: inactive; FUS yeast rescue: inactive

What do the screens show for `O=S(=O)(CC1NCCc2ccccc21)NCCc1ccccc1` (configuration not stated)?
FUS yeast rescue: inactive

Results for OC(c1cccc(Cl)c1)c1nc(-c2ccc3c(c2)OCO3)cs1 (configuration not stated) ?
TDP43 rescue: 32µM; Abeta rescue: inactive; FUS yeast rescue: inactive; aSyn yeast inh: inconclusive

What do the screens show for `C/C(=C\C(=S)Nc1ccccc1)Nc1ccccc1`?
TDP43 rescue: 13µM; Abeta rescue: inactive; FUS yeast rescue: inactive; aSyn yeast inh: inactive

How did Cc1ccc(OCc2ccccc2Br)c([N+](=O)[O-])n1 do in these assays?
TDP43 rescue: 10µM; Abeta rescue: inactive; FUS yeast rescue: inactive; aSyn yeast inh: inactive

What do the screens show for `O=C(c1cnn(-c2ccc(F)cc2)c1-n1cccc1)N1CCN(c2cccc(Cl)c2)CC1`?
TDP43 rescue: 13µM; Abeta rescue: inactive; FUS yeast rescue: inactive; aSyn yeast inh: inactive

What do the screens show for `CC1Nc2ncnc(N3CCc4ccccc4C3)c2N(Cc2ccc(Cl)cc2)C1=O` (configuration not stated)?
TDP43 rescue: inactive; Abeta rescue: inactive; FUS yeast rescue: inactive; aSyn yeast inh: inactive

How did O=C(NCCO)[C@H](Cc1ccccc1)NC1(C(=O)NCCc2c[nH]c3ccccc23)CCCCC1 do in these assays?
FUS yeast rescue: inactive

How did Cc1cc(NC(=O)C2CCN(S(=O)(=O)c3cccc4nsnc34)CC2)ccc1Br do in these assays?
TDP43 rescue: inactive; Abeta rescue: inactive; FUS yeast rescue: inactive

What do the screens show for `COc1ccc([C@H]2CC(=O)C=C(c3cc(Cl)cc(Cl)c3)C2)cc1`?
TDP43 rescue: inactive; Abeta rescue: inactive; FUS yeast rescue: inactive; aSyn yeast inh: inactive

Results for O=C(COC(=O)/C=C/c1ccccc1)NCc1ccco1 ?
TDP43 rescue: inactive; Abeta rescue: inactive; FUS yeast rescue: inactive; aSyn yeast inh: inactive

How did Cc1cccc(NC(=S)NNc2cccc(Cl)c2)c1 do in these assays?
TDP43 rescue: inactive; Abeta rescue: 13µM; FUS yeast rescue: inactive; aSyn yeast inh: inactive

What do the screens show for `O=C(c1ccc(Cl)cc1)N1CCC(C(=O)N2CCCc3ccccc32)CC1`?
TDP43 rescue: 14.1µM; Abeta rescue: inactive; aSyn yeast inh: inactive

What do the screens show for `CCN1CCCCC(NC(=O)COCc2ccccc2)C1=O` (configuration not stated)?
FUS yeast rescue: inactive

What do the screens show for `COc1ccc(/C=C(/C(=O)c2cccs2)N2C=CC=CC2=C(C#N)C#N)cc1`?
TDP43 rescue: inconclusive; Abeta rescue: inactive; FUS yeast rescue: inactive; aSyn yeast inh: 18µM

How did NC(=S)NN=C1CSSC1 do in these assays?
TDP43 rescue: 20µM; Abeta rescue: inconclusive; FUS yeast rescue: inactive; aSyn yeast inh: 2.8µM
